# Measured values from PubChem BioAssay (NCI).
# This is part of a sample that, as a whole, favours compounds with a hit. Of some 83,000 tested, about 20% had one in any assay.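 Each cell line was grown in a 96-well plate and treated with one concentration of compound for 48 hours. Values below 10 were considered active.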 Values without a mark were called inactive. Calls of active or inactive are those of the source.
# System: UACC-257 melanoma
# Assay: NCI-60 one-dose screen, 48 h (100 = growth as untreated, 0 = no growth, -100 = all killed)
# Conditions: 10 µM unless noted
row,SMILES,growth
1,Cc1ncc(-c2ccnc(Nc3ccc(S(C)(=O)=O)cc3)n2)n1C(C)C,-28.3% (active)
2,C/C=C/C=N/NC(=S)Nc1ccccc1,81.1%
3,Cc1nn(-c2ccccc2)c2c1N=c1s/c(=C\c3cn(-c4ccccc4)nc3-c3ccc(Cl)cc3)c(=O)n1C(C)N2 (stereo not drawn),111%
4,COc1cc2c(cc1OCCCN1Cc3ccc(OCCCCC(=O)N4CCC(CCN5CCCC5)CC4)cc3C1)N=C(N)C21CCCC1,85.1%

# System: M14 melanoma
# Assay: as above
# Conditions: 10 µM unless noted
row,SMILES,growth
1,COc1cccc2cc(-c3nc(C4CCC(C(=O)O)CC4)n4ncnc(N)c34)[nH]c12 (stereo not drawn),4.34% (active)
2,CNC(=O)c1cc(Oc2ccc3nc(NC(=O)Nc4ccc(Cl)c(C(F)(F)F)c4)sc3c2)ccn1,-10.4% (active)
3,C[C@@H](Oc1cc(-n2cnc3ccc(CN4CCN(C)CC4)cc32)sc1C(N)=O)c1ccccc1C(F)(F)F,15.7%
4,Oc1ccc(C(c2ccc(O)cc2)C(Cl)(Cl)Cl)cc1,105%
5,C[C@H](NC(=O)c1c(N)nn2cccnc12)c1cc2cccc(C#Cc3cnn(C)c3)c2c(=O)n1-c1ccccc1,29.5%
6,COc1cc(CCc2cc(NC(=O)c3ccc(N4C[C@@H](C)N[C@@H](C)C4)cc3)n[nH]2)cc(OC)c1,18%
7,CNC(=O)CN1CCC(Oc2cc3c(Nc4cccc(Cl)c4F)ncnc3cc2OC)CC1,84.1%
8,Cc1oc2c(C(=O)N/N=C\c3ccc(O)cc3O)c[nH]c2c1C,-13.8% (active)
9,CCCCCc1ccc(C)cc1OC(=O)CCl,111%
10,COc1cc2ncnc(Oc3cccc(NC(=O)Nc4cc(C(C)(C)C(F)(F)F)on4)c3)c2cc1OC,-2.42% (active)
11,COc1cc(Nc2ncc3c(n2)-c2ccc(Cl)cc2C(c2c(F)cccc2OC)=NC3)ccc1C(=O)O,62.8%
12,CC[C@H](Nc1ncnc2nc[nH]c12)c1nc2cccc(F)c2c(=O)n1-c1ccccc1,85.3%
13,CN1CCN(CCOc2cc(OC3CCOCC3)c3c(Nc4c(Cl)ccc5c4OCO5)ncnc3c2)CC1,79.4%
14,Nc1nc(Nc2ccccc2)c(C=Nc2ccccc2)c(=O)[nH]1,91.5%
15,CNC(=O)c1cc(Oc2cccc3nc(Nc4ccc(Oc5ccccc5)cc4)ccc23)ccn1,68.6%
16,CN1CC[C@@H](c2c(O)cc(O)c3c(=O)cc(-c4ccccc4Cl)oc23)[C@@H]1CO,-35.4% (active)
17,Cc1[nH]n(C(N)=S)c(=O)c1N=Nc1ccc(S(=O)(=O)Nc2ccncn2)cc1,106%
18,COCCN1CCN(Cc2ccc(-c3n[nH]c4c3C(=O)c3c(NC(=O)NN5CCOCC5)cccc3-4)cc2)CC1,-52.6% (active)
19,CN(c1ncccc1CNc1nc(Nc2ccc3c(c2)CC(=O)N3)ncc1C(F)(F)F)S(C)(=O)=O,-23.9% (active)
20,COc1cc(N2CCC(N3CCN(C)CC3)CC2)ccc1Nc1ncnc(Nc2ccccc2S(=O)(=O)C(C)C)n1,93.3%

row,SMILES,growth
1,O=C(COc1ccc(/C=C2\Cc3ccc(Cl)cc3C2=O)cc1)Nc1nccs1,103%
2,O=C(c1ccc(/C=C/c2n[nH]c3ccccc23)cc1)N1CCNCC1,27.8%
3,O=C(O)C1(Cc2cccc(Nc3nccs3)n2)CCC(Oc2cccc(Cl)c2F)CC1 (stereo not drawn),58%
4,Cc1cc(O)cc(-c2c(-c3ccnc(-c4cccnc4)c3)cnn2C)c1,66%
5,Cc1c(CN2CCN(C(=O)[C@H](C)O)CC2)sc2c(N3CCOCC3)nc(-c3cnc(N)nc3)nc12,-21.4% (active)
6,CN1CCN(c2ccc(C(=O)Nc3n[nH]c4ccc(Cc5cc(F)cc(F)c5)cc34)c(NC3CCOCC3)c2)CC1,-79.7% (active)
7,C#Cc1cccc(Nc2ncnc3cc(OCCOC)c(OCCOC)cc23)c1,48.5%
8,COc1ccc(Nc2ncccc2NC(=O)c2cn(Cc3cccc(Oc4ccccc4)c3)nn2)cc1,95.9%
9,O=C1NC(=O)[C@@H](c2cn3c4c(cccc24)CCC3)[C@@H]1c1c[nH]c2ccccc12,8.08% (active)
10,Cc1cc(-c2cc(O)ccc2Cl)cc2nnc(Nc3ccc(OCCN4CCCC4)cc3)nc12,-51.8% (active)
11,C=CCN(/C=C1/C(=O)O[C@H](COC)[C@@]2(C)C1=C(O)C(=O)C1=C2[C@H](OC(C)=O)C[C@]2(C)C(=O)CC[C@@H]12)CC=C,28.2%
12,CNC(=O)c1nn(C)c2c1C(C)(C)Cc1cnc(Nc3ccc(N4CCN(C)CC4)cc3)nc1-2,12.5%
13,CC(C)Nc1cc(-c2c[nH]c(C(=O)N[C@H](CO)c3cccc(Cl)c3)c2)c(Cl)cn1,3.28% (active)
14,COc1ccc(Cc2cc(-c3ccccc3C)n[nH]c2=O)cc1,115%
15,CC(C)[C@@H]1CC[C@@H]2[C@@H]1[C@H](OC(=O)/C=C/c1ccccc1)[C@]1(C(C)C)C[C@@H](OC(=O)CO)[C@@]2(C)O1,95.8%
16,Cc1ncc(-c2ccnc(Nc3ccc(S(C)(=O)=O)cc3)n2)n1C(C)C,-74.5% (active)
17,C/C=C/C=N/NC(=S)Nc1ccccc1,96.5%
18,Cc1nn(-c2ccccc2)c2c1N=c1s/c(=C\c3cn(-c4ccccc4)nc3-c3ccc(Cl)cc3)c(=O)n1C(C)N2 (stereo not drawn),107%
19,COc1cc2c(cc1OCCCN1Cc3ccc(OCCCCC(=O)N4CCC(CCN5CCCC5)CC4)cc3C1)N=C(N)C21CCCC1,58.2%
